The full data set covers some 7,900 targets. This sample favours those with a hit. About 0.6% of all pairs of compound and target were hits. A number with no mark means an inactive call.
Assays:
Assay in all cases: log2 fold change, soluble protein after heating vs DMSO (PISA); higher = thermal stabilisation; K562 cells, 10 uM, 30 min; active = over 0.2 and 3.5 SD of the protein, either way, in both replicates (recomputed)
[1] = compound: CC1=C(C=C(C=C1)NC(=O)C2=CC(=CC=C2)C(C)(C)C#N)NC3=CC4=C(C=C3)N=CN(C4=O)C
Method in brief: (§1)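 K562 cells at 2×10^6 cells/mL were given 10 μM compound for 30 min. Aliquots then went through 3 min of heating across 48°C-58°C, were pooled, and were extracted in PBS with 0.5% NP-40 at 4°C, and the supernatant after 21,000xg for 90 min was quantified by TMTpro 16plex LC-MS/MS with channel sums equalised. Thermal stability relative to control samples, from duplicates, is given as log2 fold change.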

[2] = compound: CC1=C(C=C(C=C1)NC(=O)C2=CC(=CC=C2)N(C)C)NC(=O)C3=CC=C(C=C3)O
Method in brief: as §1

[3] = compound: CC1=CC=C(C=C1)SC2=C3C=C(SC3=CN=C2)C(=O)N
Method in brief: as §1

[4] = compound: CC1=NC(=CC=C1)C2=C(N=C(N2)C(C)(C)C)C3=CC4=NC=CN=C4C=C3
Method in brief: as §1

Nexturastat A = compound: CCCCN(Cc1ccc(C(=O)NO)cc1)C(=O)Nc1ccccc1 [Nexturastat A]
Method in brief: as §1

vemurafenib = compound: CCCS(=O)(=O)Nc1ccc(F)c(C(=O)c2c[nH]c3ncc(-c4ccc(Cl)cc4)cc23)c1F [vemurafenib]
Method in brief: as §1

[5] = compound: CCCS(=O)(=O)Nc1ccc(F)c(C(=O)c2c[nH]c3ncc(Cl)cc23)c1F
Method in brief: as §1

[6] = compound: CCCc1cc(C)[nH]c(=O)c1CNC(=O)c1cc(-c2ccnc(N3CCN(C)CC3)c2)cc2c1cnn2C(C)C
Method in brief: as §1

givinostat = compound: CCN(CC)Cc1ccc2cc(COC(=O)Nc3ccc(C(=O)NO)cc3)ccc2c1 [givinostat]
Method in brief: as §1

barasertib = compound: CCN(CCCOc1ccc2c(Nc3cc(CC(=O)Nc4cccc(F)c4)[nH]n3)ncnc2c1)CCOP(=O)(O)O [barasertib]
Method in brief: as §1

[7] = compound: CC[C@@H]1C(=O)N(C)c2cnc(Nc3ccc(C(=O)NC4CCN(C)CC4)cc3OC)nc2N1C1CCCC1
Method in brief: as §1

volasertib = compound: CC[C@@H]1C(=O)N(C)c2cnc(Nc3ccc(C(=O)N[C@H]4CC[C@H](N5CCN(CC6CC6)CC5)CC4)cc3OC)nc2N1C(C)C [volasertib]
Method in brief: as §1

[8] = compound: CC[C@H](C)N1C=C(C2=C(C=C(C=C21)C3=CN=C(C=C3)N4CCNCC4)C(=O)NCC5=C(C=C(NC5=O)C)C)C
Method in brief: as §1

epoxomicin = compound: CC[C@H](C)[C@@H](C(=O)N[C@@H]([C@@H](C)O)C(=O)N[C@@H](CC(C)C)C(=O)[C@]1(CO1)C)NC(=O)[C@H]([C@@H](C)CC)N(C)C(=O)C [epoxomicin]
Method in brief: as §1

[9] = compound: CCn1c(C(=O)N(C2CC2)C2CC2)cc2c3c(ncn3C)c(Nc3cc(C)n(C)n3)nc21
Method in brief: as §1

[10] = compound: CCn1cc(-c2ccnc3[nH]c(-c4cccc(CN(C)C)c4)cc23)c(-c2ccc(NC(=O)N(C)C)cc2)n1
Method in brief: as §1

[11] = compound: CN(C)CC(=O)Nc1ccc2[nH]c(=O)c3ccccc3c2c1
Method in brief: as §1

rosiglitazone = compound: CN(CCOC1=CC=C(C=C1)C[C@H]2C(=O)NC(=O)S2)C3=CC=CC=N3 (racemic) [rosiglitazone]
Method in brief: as §1

[12] = compound: CN1C2=C(C3=C1C(=O)N(N=C3)CC4=CC(=CC=C4)N)SC(=C2)S(=O)C
Method in brief: as §1

[13] = compound: CN1CCC(CNc2ccc3ncc(-c4cccc(OC(F)(F)F)c4)n3n2)CC1
Method in brief: as §1

## PHAX (UniProt Q9H814)
Sequence of UniProt Q9H814 (Q9H814 whole entry, looked up): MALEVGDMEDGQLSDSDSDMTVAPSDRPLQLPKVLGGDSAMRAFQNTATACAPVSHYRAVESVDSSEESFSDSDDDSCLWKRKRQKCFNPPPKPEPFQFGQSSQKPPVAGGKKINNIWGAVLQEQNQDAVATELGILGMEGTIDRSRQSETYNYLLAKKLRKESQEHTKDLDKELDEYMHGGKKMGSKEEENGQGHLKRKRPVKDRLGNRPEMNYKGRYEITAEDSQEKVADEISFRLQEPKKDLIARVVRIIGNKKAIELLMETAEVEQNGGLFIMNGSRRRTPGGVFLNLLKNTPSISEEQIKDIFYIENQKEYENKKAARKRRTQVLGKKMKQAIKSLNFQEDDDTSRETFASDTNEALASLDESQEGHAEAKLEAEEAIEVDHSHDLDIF
[1]
  log2 fold change: -0.019
[2]
  log2 fold change: 0.013
[3]
  log2 fold change: 0.022
[4]
  log2 fold change: -0.043
Nexturastat A
  log2 fold change: 0.02
vemurafenib
  log2 fold change: 0.002
[5]
  log2 fold change: -0.019
[6]
  log2 fold change: -0.045
givinostat
  log2 fold change: -0.076
barasertib
  log2 fold change: -0.008
[7]
  log2 fold change: -0.03
volasertib
  log2 fold change: -0.106
[8]
  log2 fold change: 0.027
epoxomicin
  log2 fold change: -0.041
[9]
  log2 fold change: 0.014
[10]
  log2 fold change: 0.111
[11]
  log2 fold change: 0.011
rosiglitazone
  log2 fold change: -0.007
[12]
  log2 fold change: -0.054
[13]
  log2 fold change: 0.042

## PRKAR2A (UniProt P13861)
Sequence of UniProt P13861 (P13861 whole entry, looked up): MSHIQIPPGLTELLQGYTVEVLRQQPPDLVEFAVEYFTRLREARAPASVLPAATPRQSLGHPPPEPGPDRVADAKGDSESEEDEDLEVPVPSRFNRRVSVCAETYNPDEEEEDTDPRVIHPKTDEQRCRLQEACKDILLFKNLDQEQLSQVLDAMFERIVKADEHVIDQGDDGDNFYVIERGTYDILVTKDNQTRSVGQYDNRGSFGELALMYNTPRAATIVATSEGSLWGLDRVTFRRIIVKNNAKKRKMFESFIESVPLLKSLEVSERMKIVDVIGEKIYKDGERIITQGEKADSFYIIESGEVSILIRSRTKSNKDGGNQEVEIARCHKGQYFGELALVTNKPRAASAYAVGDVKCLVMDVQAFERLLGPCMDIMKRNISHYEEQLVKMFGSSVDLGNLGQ
[1]
  log2 fold change: 0.141
[2]
  log2 fold change: 0.001
[3]
  log2 fold change: 0.011
[4]
  log2 fold change: -0.033
Nexturastat A
  log2 fold change: 0.008
vemurafenib
  log2 fold change: -0.021
[5]
  log2 fold change: -0.021
[6]
  log2 fold change: 0.019
givinostat
  log2 fold change: 0.024
barasertib
  log2 fold change: -0.001
[7]
  log2 fold change: 0.03
volasertib
  log2 fold change: -0.024
[8]
  log2 fold change: 0.046
epoxomicin
  log2 fold change: -0.031
[9]
  log2 fold change: -0.007
[10]
  log2 fold change: -0.033
[11]
  log2 fold change: 0.047
rosiglitazone
  log2 fold change: 0.011
[12]
  log2 fold change: 0.077
[13]
  log2 fold change: 0.023

## POLR1A (UniProt O95602)
Sequence of UniProt O95602 (O95602 whole entry, looked up): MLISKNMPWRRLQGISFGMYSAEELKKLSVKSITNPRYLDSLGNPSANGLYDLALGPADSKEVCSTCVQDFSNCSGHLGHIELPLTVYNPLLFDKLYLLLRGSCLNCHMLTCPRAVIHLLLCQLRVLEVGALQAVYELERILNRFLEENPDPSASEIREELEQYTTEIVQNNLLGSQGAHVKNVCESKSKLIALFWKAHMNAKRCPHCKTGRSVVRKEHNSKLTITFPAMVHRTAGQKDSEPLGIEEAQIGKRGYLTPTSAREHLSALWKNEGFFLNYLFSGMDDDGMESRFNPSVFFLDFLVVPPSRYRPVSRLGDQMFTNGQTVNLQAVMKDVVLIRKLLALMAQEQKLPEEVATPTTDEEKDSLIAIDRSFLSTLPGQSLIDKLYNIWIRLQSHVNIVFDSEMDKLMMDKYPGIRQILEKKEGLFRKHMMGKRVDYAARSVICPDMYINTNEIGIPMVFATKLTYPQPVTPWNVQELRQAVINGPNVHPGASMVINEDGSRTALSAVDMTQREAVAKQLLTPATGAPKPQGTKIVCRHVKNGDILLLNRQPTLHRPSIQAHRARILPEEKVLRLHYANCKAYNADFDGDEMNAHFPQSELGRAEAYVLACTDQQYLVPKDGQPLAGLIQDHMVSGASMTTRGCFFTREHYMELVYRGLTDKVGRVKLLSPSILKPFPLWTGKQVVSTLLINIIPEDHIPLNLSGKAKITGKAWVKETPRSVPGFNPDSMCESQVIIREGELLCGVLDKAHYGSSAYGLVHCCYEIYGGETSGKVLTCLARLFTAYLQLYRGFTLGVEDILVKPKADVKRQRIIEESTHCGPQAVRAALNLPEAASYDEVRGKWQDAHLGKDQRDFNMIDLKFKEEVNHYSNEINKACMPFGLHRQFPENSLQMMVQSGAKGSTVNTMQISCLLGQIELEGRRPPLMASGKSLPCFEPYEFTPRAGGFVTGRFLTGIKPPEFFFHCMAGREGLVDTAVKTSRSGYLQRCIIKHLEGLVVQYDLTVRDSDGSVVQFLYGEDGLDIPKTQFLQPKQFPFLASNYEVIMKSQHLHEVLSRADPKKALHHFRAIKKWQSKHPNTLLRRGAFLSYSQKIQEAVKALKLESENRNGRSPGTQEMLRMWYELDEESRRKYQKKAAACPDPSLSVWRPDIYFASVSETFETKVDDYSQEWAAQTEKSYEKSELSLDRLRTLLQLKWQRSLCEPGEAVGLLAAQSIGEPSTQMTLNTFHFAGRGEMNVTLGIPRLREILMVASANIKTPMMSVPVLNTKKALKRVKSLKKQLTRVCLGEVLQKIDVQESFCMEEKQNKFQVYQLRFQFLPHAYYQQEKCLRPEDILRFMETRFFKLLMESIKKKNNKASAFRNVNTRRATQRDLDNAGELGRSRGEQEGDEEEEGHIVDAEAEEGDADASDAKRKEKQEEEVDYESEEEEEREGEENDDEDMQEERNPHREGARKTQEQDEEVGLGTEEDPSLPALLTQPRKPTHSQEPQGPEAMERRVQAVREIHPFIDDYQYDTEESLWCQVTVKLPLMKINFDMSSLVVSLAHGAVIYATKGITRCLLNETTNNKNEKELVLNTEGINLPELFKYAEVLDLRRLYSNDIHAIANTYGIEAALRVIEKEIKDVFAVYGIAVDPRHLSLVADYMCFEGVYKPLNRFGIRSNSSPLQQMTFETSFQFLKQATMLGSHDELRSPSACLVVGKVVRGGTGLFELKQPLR
[1]
  log2 fold change: -0.082
[2]
  log2 fold change: -0.019
[3]
  log2 fold change: -0.198
[4]
  log2 fold change: -0.185
Nexturastat A
  log2 fold change: 0.489 (active)
vemurafenib
  log2 fold change: 0.052
[5]
  log2 fold change: 0.062
[6]
  log2 fold change: 0.321
givinostat
  log2 fold change: 0.083
barasertib
  log2 fold change: 0.016
[7]
  log2 fold change: 0.059
volasertib
  log2 fold change: 0.071
[8]
  log2 fold change: -0.26
epoxomicin
  log2 fold change: -0.037
[9]
  log2 fold change: 0.063
[10]
  log2 fold change: -0.066
[11]
  log2 fold change: -0.086
rosiglitazone
  log2 fold change: 0.015
[12]
  log2 fold change: 0.056
[13]
  log2 fold change: 0.054

## PCID2 (UniProt Q5JVF3)
Sequence of UniProt Q5JVF3 (Q5JVF3 whole entry, looked up): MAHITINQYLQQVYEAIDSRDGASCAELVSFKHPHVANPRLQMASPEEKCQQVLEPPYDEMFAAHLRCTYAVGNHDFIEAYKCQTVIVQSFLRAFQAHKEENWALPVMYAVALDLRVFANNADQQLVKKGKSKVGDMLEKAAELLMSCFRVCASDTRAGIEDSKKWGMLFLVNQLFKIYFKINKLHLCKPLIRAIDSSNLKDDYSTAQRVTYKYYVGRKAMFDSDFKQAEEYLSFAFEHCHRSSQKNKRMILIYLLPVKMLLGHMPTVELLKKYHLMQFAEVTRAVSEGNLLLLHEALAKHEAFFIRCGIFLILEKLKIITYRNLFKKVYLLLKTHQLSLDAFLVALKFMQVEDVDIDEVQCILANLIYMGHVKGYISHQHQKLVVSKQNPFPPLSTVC
[1]
  log2 fold change: 0.024
[2]
  log2 fold change: -0.026
[3]
  log2 fold change: -0.066
[4]
  log2 fold change: 0.033
Nexturastat A
  log2 fold change: 0.153
vemurafenib
  log2 fold change: 0.069
[5]
  log2 fold change: 0.202
[6]
  log2 fold change: 0.071
givinostat
  log2 fold change: 0.114
barasertib
  log2 fold change: -0.016
[7]
  log2 fold change: -0.032
volasertib
  log2 fold change: 0.016
[8]
  log2 fold change: 0.072
epoxomicin
  log2 fold change: 0.027
[9]
  log2 fold change: -0.149
[10]
  log2 fold change: 0.035
[11]
  log2 fold change: -0.021
rosiglitazone
  log2 fold change: 0.064
[12]
  log2 fold change: 0.055
[13]
  log2 fold change: -0.086

## PDCD2L (UniProt Q9BRP1)
Sequence of UniProt Q9BRP1 (Q9BRP1 whole entry, looked up): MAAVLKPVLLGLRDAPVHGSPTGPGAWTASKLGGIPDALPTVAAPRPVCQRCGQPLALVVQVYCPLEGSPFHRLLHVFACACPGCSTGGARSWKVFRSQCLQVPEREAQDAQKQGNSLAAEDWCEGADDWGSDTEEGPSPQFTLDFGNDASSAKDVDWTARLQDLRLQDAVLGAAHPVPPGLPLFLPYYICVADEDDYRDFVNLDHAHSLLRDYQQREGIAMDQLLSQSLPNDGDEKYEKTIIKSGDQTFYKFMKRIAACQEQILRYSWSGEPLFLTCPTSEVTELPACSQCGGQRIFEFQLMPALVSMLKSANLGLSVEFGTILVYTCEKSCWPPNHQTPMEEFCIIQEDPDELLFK
[1]
  log2 fold change: -0.001
[2]
  log2 fold change: -0.104
[3]
  log2 fold change: 0.052
[4]
  log2 fold change: 0.068
Nexturastat A
  log2 fold change: 0
vemurafenib
  log2 fold change: -0.038
[5]
  log2 fold change: 0.079
[6]
  log2 fold change: 0.045
givinostat
  log2 fold change: -0.088
barasertib
  log2 fold change: 0.069
[7]
  log2 fold change: -0.201
volasertib
  log2 fold change: -0.435 (active)
[8]
  log2 fold change: 0.017
epoxomicin
  log2 fold change: 0.07
[9]
  log2 fold change: -0.107
[10]
  log2 fold change: -0.171
[11]
  log2 fold change: 0.038
rosiglitazone
  log2 fold change: 0.018
[12]
  log2 fold change: -0.038
[13]
  log2 fold change: -0.073

## PSMB6 (UniProt P28072)
Sequence of UniProt P28072 (P28072 whole entry, looked up): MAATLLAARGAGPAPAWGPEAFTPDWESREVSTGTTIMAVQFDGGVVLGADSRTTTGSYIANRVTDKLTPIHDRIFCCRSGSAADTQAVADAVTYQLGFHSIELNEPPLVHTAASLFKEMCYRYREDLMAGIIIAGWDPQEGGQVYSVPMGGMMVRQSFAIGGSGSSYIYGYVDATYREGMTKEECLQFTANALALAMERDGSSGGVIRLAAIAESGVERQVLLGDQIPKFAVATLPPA
[1]
  log2 fold change: 0.002
[2]
  log2 fold change: 0.306
[3]
  log2 fold change: -0.036
[4]
  log2 fold change: -0.001
Nexturastat A
  log2 fold change: -0.019
vemurafenib
  log2 fold change: -0.038
[5]
  log2 fold change: -0.062
[6]
  log2 fold change: -0.024
givinostat
  log2 fold change: -0.025
barasertib
  log2 fold change: -0.04
[7]
  log2 fold change: 0.029
volasertib
  log2 fold change: 0.195
[8]
  log2 fold change: -0.055
epoxomicin
  log2 fold change: -0.241 (active)
[9]
  log2 fold change: 0.013
[10]
  log2 fold change: 0.259
[11]
  log2 fold change: -0.019
rosiglitazone
  log2 fold change: -0.027
[12]
  log2 fold change: 0.053
[13]
  log2 fold change: 0.03

## PML (UniProt P29590)
[1]
  log2 fold change: -0.024
[2]
  log2 fold change: -0.001
[3]
  log2 fold change: -0.009
[4]
  log2 fold change: -0.02
Nexturastat A
  log2 fold change: -0.002
vemurafenib
  log2 fold change: -0.044
[5]
  log2 fold change: 0.018
[6]
  log2 fold change: -0.007
givinostat
  log2 fold change: -0.014
barasertib
  log2 fold change: 0.01
[7]
  log2 fold change: -0.051
volasertib
  log2 fold change: -0.136
[8]
  log2 fold change: 0.027
epoxomicin
  log2 fold change: -0.021
[9]
  log2 fold change: -0.001
[10]
  log2 fold change: -0.024
[11]
  log2 fold change: -0.049
rosiglitazone
  log2 fold change: 0.026
[12]
  log2 fold change: 0.015
[13]
  log2 fold change: -0.045

## PRKCB isoform 2 (UniProt P05771)
Sequence of UniProt P05771 (P05771 whole entry, looked up): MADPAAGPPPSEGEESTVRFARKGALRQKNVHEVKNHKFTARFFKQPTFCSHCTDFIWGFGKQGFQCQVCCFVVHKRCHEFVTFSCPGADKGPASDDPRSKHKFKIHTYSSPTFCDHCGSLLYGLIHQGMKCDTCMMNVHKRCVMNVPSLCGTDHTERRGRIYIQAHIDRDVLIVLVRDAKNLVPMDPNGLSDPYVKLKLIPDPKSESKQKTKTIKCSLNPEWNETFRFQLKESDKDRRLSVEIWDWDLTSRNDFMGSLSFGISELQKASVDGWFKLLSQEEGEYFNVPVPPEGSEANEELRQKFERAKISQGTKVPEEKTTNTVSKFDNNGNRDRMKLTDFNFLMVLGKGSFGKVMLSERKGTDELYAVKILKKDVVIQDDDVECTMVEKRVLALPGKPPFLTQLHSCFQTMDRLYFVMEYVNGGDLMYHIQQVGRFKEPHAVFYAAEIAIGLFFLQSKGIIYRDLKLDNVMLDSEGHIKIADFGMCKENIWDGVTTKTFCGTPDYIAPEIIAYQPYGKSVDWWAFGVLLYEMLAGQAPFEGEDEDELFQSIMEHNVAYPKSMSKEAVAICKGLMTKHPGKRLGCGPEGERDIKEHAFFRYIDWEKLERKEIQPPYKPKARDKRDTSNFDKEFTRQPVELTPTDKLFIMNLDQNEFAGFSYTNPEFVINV
[1]
  log2 fold change: 0.005
[2]
  log2 fold change: -0.014
[3]
  log2 fold change: -0.003
[4]
  log2 fold change: 0.01
Nexturastat A
  log2 fold change: -0.01
vemurafenib
  log2 fold change: 0.009
[5]
  log2 fold change: -0.007
[6]
  log2 fold change: 0.002
givinostat
  log2 fold change: 0.001
barasertib
  log2 fold change: 0.015
[7]
  log2 fold change: -0.068
volasertib
  log2 fold change: -0.213 (active)
[8]
  log2 fold change: 0.04
epoxomicin
  log2 fold change: 0.03
[9]
  log2 fold change: -0.005
[10]
  log2 fold change: -0.06
[11]
  log2 fold change: 0.006
rosiglitazone
  log2 fold change: 0.007
[12]
  log2 fold change: -0.054
[13]
  log2 fold change: -0.135
